The values that follow come from the supplement of paper PMC11417369.

Whole data set: some 25,000 sequences, median “ln(normalized median fluorescence intensity)” near 9.7, cut for the highest 2% near 11. The sample holds the highest values, similar sequences and a random draw of the others, so the mix is not that of the screen.

The test system of this test is PfAP2-HC AP2 domain (GST-tagged). Kind of test: gcPBM binding intensity (ln(normalized median fluorescence intensity)); higher = stronger DNA binding. The essentials:
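Plasmodium falciparum DNA-binding domains carrying a GST tag were expressed in E. coli and applied for 1 h, at about 25 μg on average, to an Agilent 4 × 180k array. The array held primer-extended double-stranded 36-bp intergenic genomic probes together with negative controls, and binding took place in 1× PBS with 1% milk, 0.2 mg/ml BSA, 0.5% salmon testes DNA and 0.03% Triton X-100. An Alexa488 anti-GST antibody detected bound protein, and the array was scanned at 488 nm. Binding intensity is taken as the highest Masliner-normalised natural-log median intensity across replicate spots of either probe orientation.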
For “GTTATATAAACATATGCATGTGAAGTGTTTATTAAT [TGCATGCA_site183]”, the “gcPBM binding intensity (ln)” value amounted to 9.8.
With AAATTATATACCACAGTGCAAAAGGCAGGTATACGT the figure was 9.91.
In the case of “AAAAATATAAACTGCACACACAAAAAAAAAAGAGAA [CACACA_site1367]”, the “gcPBM binding intensity (ln)” value stood at 10.3.
With “GTGATTAATATATACACACATACATATATATATATA [CACACA_site2817]” the figure was 9.81; with “TATATATATATATATATATATATTTTTATTATATAT [XGTACX_negctrl_site89]”, 9.89.
With “CATATAAAAATATGCACACACAGGAATACAAACATA [CACACA_site684]” the figure was 10.3.
As to “AGCTGAAAAAAAAGCTTGCACACGTATTTGCTTTAT [CACACA_site1512]”, the “gcPBM binding intensity (ln)” value turned out to be 9.81.
As to TGTATGATAACTATAGTGCATTTGGTAATTTTTCCA, the “gcPBM binding intensity (ln)” value came out at 9.51.
With “TACATATACATATACACACACACACCCAAATAAATA [CACACA_site1344]” the figure was 10.5; with “CATAAAAATTGAAGCACACACACAAAAGAAATACAA [CACACA_site1112]”, 10.7.
With “TTGGCATACAGACACACACACACACGCCCACATATA [CACACA_site6425]” the figure was 10.7.
With “TACTTACCAAAATACACACACACACTAGATATATAA [CACACA_site5096]” the figure was 11.3.
“TACACCCACCCACATACACACACATACACATATATA [CACACA_site8503]”: the “gcPBM binding intensity (ln)” value was found to be 10.8.
With “AACATATACACGAACACACACACATATAAATAAATA [CACACA_site6380]” the figure was 10.4; with “ACACAAAAAATAAAAATATATATATATTATATATAT [CACACA_negctrl_site1489]”, 9.75; with “ATAAATGACAGACACACACACAAAAAAAAAAAACAA [CACACA_site2626]”, 11.5.
With “CAAAGATATATAAACACACAAATATAACATATATAC [CACACA_site7395]” the figure was 9.99.
With “AAATTGTCAAAACACGCACACACATATACATAATAA [CACACA_site1743]” the figure was 10.9.
Consider “TGAAATACGAATTATTGTACTTATGTGTAAGATGGC [XGTACX_site4472]”, for which the “gcPBM binding intensity (ln)” value was 9.71.
With “GATTATTTTATAAGTACACACATTTATCTATAATAA [CACACA_site7256]” the figure was 9.69.
For “AAAAAAAAAATACATACACACACACCCACCCATATA [CACACA_site9187]”, the “gcPBM binding intensity (ln)” value amounted to 10.5.
Take “TATATATACATATACACACACACACCGATATATATA [CACACA_site8706]”: the “gcPBM binding intensity (ln)” value was 10.5.
With “TGCACAAAATTATGCACACACCTAAAATTAATTTTT [CACACA_site5596]” the figure was 9.8.
With “ATTATATATGTATGGTGTACTAAGAATATTTTTTTA [XGTACX_site1950]” the figure was 9.55.
For “AAAACTATAAAAATTTTACACACTGTTTTTAAATAA [CACACA_site3667]”, the “gcPBM binding intensity (ln)” value was 9.57.
With “TTAATGTACAGACACCCACACACAAACAAATATATA [CACACA_site8888]” the figure was 10.2; with “AAAAAAAAAAAACACACACACACACCCAAATATATA [CACACA_site150]”, 10.6.
Take “ATATAATGACAAGTATAAGTATCACAAAGAAATAAA [CACACA_negctrl_site1403]”: the “gcPBM binding intensity (ln)” value was determined as 9.79.
With “TATATATATATATATGCATGTACATATATTTGTTAT [TGCATGCA_site379]” the figure was 10.4; with “AAAAATAAAAGGTGTGCACACAAAAATATATATATA [CACACA_site8507]”, 10.5.
For “TCATTCATATGTTACACACACACACCCACATAAAAA [CACACA_site3245]”, the “gcPBM binding intensity (ln)” value came out at 11.2.
With “TAAAATTATGTAATAACACACATATACAATACATAT [CACACA_site1236]” the figure was 9.94; with “CATTTGCACACGCACACACACATAAAAAGAAAAATA [CACACA_site6297]”, 11.1; with “ATATTAAGTTTTATTACACACTCTCAATTTTTATTT [CACACA_site4206]”, 9.87.
With “CATATATACCTATATACACACATATAGATTTATATA [CACACA_site6451]” the figure was 9.78.
“ATATATATAAAACACACACACAAAAAAAATAAAGAC [CACACA_site117]”: the “gcPBM binding intensity (ln)” value came out at 11.2.
For the sequence “TATCATTTGGTCTTTTACTTTTTCTGTTTTTTTTTT [CACACA_negctrl_site976]”, the “gcPBM binding intensity (ln)” value worked out at 9.91.
With “TATATAAATAGACACACACACATATAAATATAAATA [CACACA_site6503]” the figure was 10.4.
With “AACACATACAGACACACACACAAAAAAAAAAAAAAA [CACACA_site6322]” the figure was 10.9.
With “TCTTCCATTTTTATTACACACATAAATATGAAATCG [CACACA_site3471]” the figure was 9.74.
For the sequence “TGTACATATATATAATATATATATCATCATATTTTC [CACACA_negctrl_site1750]”, the “gcPBM binding intensity (ln)” value came to 9.69.
With “AAATTAATAAGTCACACACACATATATAATATATAT [CACACA_site799]” the figure was 10.4.
With “CATTTTGTTTTAAAGTGTACATTATGTAATATAAAA [XGTACX_site647]” the figure was 9.33; with “AAAACATACCTATATACACACATATAAATATAAATA [CACACA_site6956]”, 10.1; with “ATTATAACCATATACACACCCATATAAATAAATATA [CACACA_site6926]”, 10.5.
With “TTTCGTCATTTTGTTTTTAATTCTACAATTTAGTTA [XGTACX_negctrl_site286]”, the “gcPBM binding intensity (ln)” value was 9.66.
With “ATATATTTATATATTACACACAATATTGTAGACATA [CACACA_site4669]” the figure was 9.74; with “TTAAGTCCGTTAACAGTGCATTTTTTCTTTTATGTA [GTGCAC_site9867]”, 9.58; with ACATATAAATATTGTGTGCACACACATAATATATAT, 11.3.
With “AACACCCAAAAACACACACACATACATACATACATA [CACACA_site4411]” the figure was 10.3; with “CATACATACATACATACACACATACATATGTATTTA [CACACA_site5384]”, 9.99; with “GGATATAACAGACACACACACACATATAAATATATT [CACACA_site7866]”, 10.6.
On to “CAACATTTGAGACACACACACATACAAACAAACAAA [CACACA_site7538]”, for which the “gcPBM binding intensity (ln)” value stood at 11.2.
With “ATATCTAAATATATTACACACAGATATCTTCCTATA [CACACA_site3701]” the figure was 9.87.
With “TTTATTAAGAAACACACACACACACCCAAAATAAAA [CACACA_site242]” the figure was 10.5.
With “TCTTAATTTGTTATATGTACATAATATAATTGTATA [XGTACX_site5184]” the figure was 9.55; with “TAAATCCGCAGGCACACACACATATTAATAAAAAAA [CACACA_site3991]”, 10.8.
As to “AAAAAAAAAAAAAAAAAAAAAAAAAAAATACGAAAG [GTGCAC_negctrl_site729]”, the “gcPBM binding intensity (ln)” value came to 9.46.
With “TATTAATACAGACACACACACACACCCAATAAAATA [CACACA_site243]” the figure was 10.8.
